# Compound activity (PubChem BioAssay)
# TDP1 cell CPT = DT40-hTDP1 cell growth loss with CPT; chicken DT40 Tdp1-/-;hTDP1 cells + 20 nM CPT, ATP luminescence, 48 h; Potency, µM (series often up to 46.2 µM), for the others: top-dose activity change, negative = growth inhibition, usual class: inhibitors; 420,000 tested, 12% active; AID 686979; also: nearly all actives have a fitted effect of over 55% in size
#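 Chicken DT40 Tdp1-/- cells complemented with human TDP1, 400 cells/well, exposed to compounds plus 20 nM camptothecin for at least 48 h at 37 C; viability read as ATP content by CellTiter-Glo luminescence.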
# KB-3-1 cytotox = kills parental KB-3-1 adenocarcinoma cells. KB-3-1 viability, CellTiter-Glo ATP luminescence, 72 h. Potency, µM (series often up to 46.1 µM), actives largely listed as cytotoxic. 400,000 tested, 1.4% active; also: nearly all actives have a fitted effect of over 60% in size
#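 Screening of KB-3-1 cells (DMEM, 10% FBS, phenol-red free) ran from lowest to highest compound concentration; after 72 h at 37 °C viability was read luminescently and curves fitted.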
# HT1080NT lethal = kills 2HG-producing HT-1080-NT fibrosarcoma cells; HT-1080-NT fibrosarcoma viability, CellTiter-Glo ATP luminescence, 48 h; Potency, µM (doses to about 46.1 µM), for the others: top-dose activity, negative = less viability, actives largely listed as cytotoxic; 360,000 tested, 1.6% active;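 also: NT is the 2HG producing partner of a matched IDH1 knockdown line; 0% = DMSO-treated cells and -100% = media-only wells without cells; nearly all actives have a fitted effect of over 55% in size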
#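 HT-1080-NT; 750 cells/well; 5% FBS RPMI; 48 h compound, 37 degrees C; CellTiter-Glo luminescence; curve fitting and curve-class assignment.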
# KB-V1 cytotox = kills drug-selected multidrug resistant KB-V1 cells; AID 1347076; KB-V1 MDR cells viability, CellTiter-Glo, 72 h; 400,000 tested, 3.4% active; Potency, µM (doses to about 46.1 µM), actives largely listed as cytotoxic; also: nearly all actives have a fitted effect of over 60% in size
#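 Cytotoxicity toward P-gp-expressing KB-V1 cells was determined as loss of CellTiter-Glo luminescence after 72 h at 37 degrees C. Compounds were tested in quantitative HTS format across a concentration range, with curves fitted to normalized data.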
# HT1080 IDH1KD tx = toxicity to HT-1080 IDH1 knockdown cells (counter line); 360,000 tested, 2% active; Potency, µM (titrated, usually from 46.1 µM), for inactives: top-dose activity, negative = toxicity, most hits filed as cytotoxic; HT-1080 IDH1 knockdown viability, ATP luminescence, 48 h;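 also: 0% = DMSO wells and -100% = cell-free medium wells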
#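 Viability of IDH1-knockdown HT-1080 fibrosarcoma cells was assessed by CellTiter-Glo after 48 h at 37 °C with titrated compound; concentration-effect curves were classified by fit quality and response size.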
# DT40 TDP1 no CPT = qHTS for Inhibitors of human tyrosyl-DNA phosphodiesterase 1 (TDP1): qHTS in cells in absence of CPT; 420,000 tested, 15% active; Potency, µM (titrated, usually from 46.2 µM), for the others: at the top dose activity change, negative = growth inhibition, most hits filed as inhibitors; DT40 Tdp1-/- hTDP1 cells, no CPT, ATP luminescence, 48 h; also: nearly all actives have a fitted effect of over 55% in size
#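 Growth of hTDP1-complemented DT40 Tdp1-knockout cells is measured by ATP luminescence after at least 48 hr compound exposure at 37 °C, with DMSO substituting for the 20 nM CPT used in the parallel screen.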
# * hit, by the source's call; i = inactive; u = inconclusive; x = no result shown; [ ] = dose if it differs, or a comment. Hits are enriched below; roughly 19% of the tested compounds scored in any of these assays. Calls follow the shape of the dose curve; as a rule, active = well fitted curve in the direction sought with a large enough effect; inconclusive = small, poorly fitted or top-dose-only effect, or another doubt; inactive = no such curve, though single readings can be large; an effect the other way counts as inactive or inconclusive. Unless noted, % is scaled to controls: 0 for no effect and ±100 for the full control effect; potency is read from the fitted curve at half-maximal effect.
SMILES,TDP1 cell CPT,KB-3-1 cytotox,HT1080NT lethal,KB-V1 cytotox,HT1080 IDH1KD tx,DT40 TDP1 no CPT
O=C1NC[C@@H](CCCCN2CCN(CCc3ccccc3)C(=O)C2=O)N(CC2CCCCC2)C1=O,-3%,u,12%,i,10%,-3%
COc1cccc(NC(=O)c2oc3ccccc3c2NC(=O)Cc2cccc(C)c2)c1,23µM*,i,x,i,x,18µM*
Cc1ccc2c(c1)CN(CCNC(=O)c1cccc(Cn3cccn3)c1)CC(C)O2 (stereo not given),4%[9.04 µM],x,x,x,x,-1%
CCOCCCNC(=O)C1CCN(C(=O)c2cc3sccc3n2C)CC1,11%,i,x,i,x,-18%
Cc1ccccc1Nc1nc(N)nc(C)c1Br,u,i,-5%,i,-14%,15µM*
CCCCCCCCCCN(CCCCCCCCCC)c1ccc(/C=C/c2ccnc3ccccc23)cc1,-24%,i,x,i,x,-28%
Cn1c(=O)c2c(nc(NCc3cccnc3)n2Cc2ccc(Cl)cc2)n(C)c1=O,u,u,u,u,u,5.8µM*
CC(=O)OCC(=O)Nc1c(C)cc(C)cc1C,u,i,1%,i,1%,2%
CCOc1ccc(CNC(=O)C2Cc3ccccc3N2C(=O)CC)cc1 (stereo not given),-24%,i,x,i,x,-26%
CCOC(=O)Cc1ccc(NC(=O)N(C(C)C)C2CCN(C(C)=O)CC2)cc1,1%,i,x,i,x,-2%
O=C(Nc1ccc(/C=C/c2nc3ccccc3o2)cc1)c1ccc(F)cc1,21µM*,i,1%,i,7%,u
CC#CCC(C)[C@H](O)/C=C/[C@@H]1[C@H]2c3cccc(CCCC(=O)O)c3O[C@H]2C[C@H]1O (stereo not given in full),3%,x,x,x,x,3%
Cc1ccc(C)c(CN2C(=O)c3ccccc3S(=O)c3ccc(C(=O)N(C)Cc4ccccc4)cc32)c1 (stereo not given),18µM*,i,x,i,x,u
CCn1c(-c2csc3ccccc23)n[nH]c1=S,u,18µM*,-2%,7.3µM*,-1%,u
COc1ccc(NC(=O)c2ccc3c(=O)n4nc(Nc5ccccc5C)sc4nc3c2)cc1Cl,7.3µM*,i,x,i,x,5.8µM*
CC(C)(C)C1CCC(OC(=O)C[N+]2(C)CCCCC2)CC1 (stereo not given),u,i,0%,i,-5%,10µM*
Oc1ccccc1C(=S)N1CCN(c2cccc(Cl)c2)CC1,23µM*,i,-12%,i,-18%,u
COc1ccc2sc(-c3ccccc3OC)c(-c3ccc(OCCN(C)C)cc3)c2c1,16µM*,i,u,i,u,21µM*
COc1cc(C(=O)NNC(=S)NC(=O)c2ccc(Cl)cc2)cc(OC)c1OC,u,u,-6%,u,u,23µM*
O=C(Nc1nc2c(F)cc(F)cc2s1)C1CCN(C(=O)c2ccc(F)cc2)CC1,u,i,7%,i,8%,u
Cc1ccc(Cl)cc1N1CCN(S(=O)(=O)c2ccc(-c3cnc(C4CC4)o3)cc2)CC1,u,u,x,u,x,13µM*
